Mcl-1 Bim block = human Bim-Mcl-1 interaction inhibition. Q07820. Bead-based flow cytometry, Bim peptide-Mcl-1 binding. inhibition, % at 10 µM. 190,000 compounds, 0.1% hits. AID 1009; in the data active means inhibition above about 40%
GLD-1 RNA inh = GLD-1-TGE RNA interaction inhibition (C. elegans) | Q17339 | purified GLD-1 + fluorescein TGE RNA, fluorescence polarization | inhibition, % at 5.96 µM | 320,000 compounds, 0.44% hits | AID 2280;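 active means percent inhibition above a per-plate cutoff, the plate mean of test compounds plus 3 SD, cut at about 30% in these data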
Mcl1 Bid PPI = Mcl-1/Bid interaction inhibition. Q07820. TR-FRET Mcl-1/Bid-Dy647 peptide binding, 1536-well. inhibition, % at 21.7 µM. 220,000 compounds, 0.97% hits;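 active means compounds that cut the binding signal by more than half at the single screening dose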;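 further: His-tagged Mcl-1 with europium anti-His antibody binding Bid BH3 peptide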
MCL1-BIM inh = inhibitors of human MCL1 binding to BIM-BH3 peptide | AID 2057 | 320,000 compounds, 0.68% hits | GST-MCL1 / FITC-Bim-BH3 fluorescence polarization | Q07820 | inhibition, % at 10.9 µM;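 active means inhibition above the mean inhibition of all tested compounds plus 3 SD, set per campaign, cut at about 40% in these data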;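 further: higher means more loss of mP so more displacement of Bim peptide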
Bcl-xL primary = inhibitors of human Bcl-xL; Q07817; GST-Bcl-xL / FITC-Bim BH3 peptide fluorescence polarization; inhibition, % at 10.9 µM; 320,000 compounds, 0.7% hits; AID 2129;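 active means inhibition above the mean of all tested compounds plus 3 SD, cutoff set per campaign, cut at about 30% in these data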;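 further: inhibitors lower millipolarization by displacing the labeled peptide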
Target sequence (Q07817 whole entry, looked up): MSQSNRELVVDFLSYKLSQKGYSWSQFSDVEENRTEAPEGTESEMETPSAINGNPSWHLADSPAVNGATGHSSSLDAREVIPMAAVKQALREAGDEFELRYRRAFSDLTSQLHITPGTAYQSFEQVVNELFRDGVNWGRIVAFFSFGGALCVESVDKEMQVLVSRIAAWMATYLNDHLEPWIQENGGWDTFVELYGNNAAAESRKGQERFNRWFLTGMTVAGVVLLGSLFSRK
Mcl1 Noxa PPI = disrupts binding of human Mcl-1 to Noxa peptide; Q07820; TR-FRET Mcl-1/Noxa peptide binding, 2 h; inhibition, % at 21.7 µM; 220,000 compounds, 1.5% hits; AID 1022;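 active means compounds that cut the protein-peptide binding signal by more than 50% relative to plate controls in a single-dose test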;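 further: His-tagged Mcl-1 with rhodamine Noxa BH3 peptide and terbium anti-His antibody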
Large screens that a line does not name were inactive. A selection: hits, their analogues and other compounds. The true share with any hit is near 2.3%.

O=C(CCCSc1ccccc1)Nc1nc(-c2ccco2)c(-c2ccco2)s1	Mcl1 Noxa PPI 52
O=C(CSc1ncccn1)Nc1cc(Cl)ccc1[N+](=O)[O-]	none
O=C1CCCN1CCCNCC(=O)N1c2ccccc2Sc2ccccc21	Mcl1 Bid PPI 51
COc1ccc(C(=O)N2CCC(n3nccc3NC(=O)C3CC3)CC2)cc1F	none (no result: Mcl-1 Bim block, Mcl1 Bid PPI, Mcl1 Noxa PPI)
O=C(CCC(=O)N1CCOc2ccc(Cl)cc21)NCCN1CCOCC1	none (no result: Mcl-1 Bim block, Mcl1 Bid PPI, Mcl1 Noxa PPI)
COc1ccc2[nH]c(=O)cc(C(=O)O)c2c1	none
O=C(Cc1cccs1)Nc1nc(-c2cccnc2)cs1	Mcl1 Noxa PPI 72 (no result: Mcl-1 Bim block)
CN(C)c1ccc(NC(=O)CSc2nc(N)c(C(=O)Nc3ccc(N(C)C)cc3)s2)cc1	Mcl1 Noxa PPI 72.9
O=C(N/N=C/c1cccc(F)c1)c1c(O)c2ccccc2[nH]c1=O	Mcl1 Bid PPI 50.7, Mcl1 Noxa PPI 64.2
CCCCN(C(=O)C(C)N1C(=O)c2ccccc2C1=O)c1c(N)n(CC(C)C)c(=O)[nH]c1=O (centres undefined)	none (no result: Mcl-1 Bim block, Mcl1 Bid PPI, Mcl1 Noxa PPI)
COc1ccc(NC(=O)NCCCN2CCC(Cc3ccccc3)CC2)cc1	Mcl1 Noxa PPI 51.7 (no result: Mcl-1 Bim block)
COc1cc(O)c(/C=N/NC(=O)c2ccncc2)c(OC)c1[N+](=O)[O-]	Mcl1 Noxa PPI 53
C/C=C(/C)C(=O)Nc1cccc(C2=NOC3(C2)C[C@H](C(N)=O)N(C(=O)c2ccc(Cl)cc2)C3)c1 (some centres undefined)	none (no result: Mcl-1 Bim block)
O=C(NCc1cccc(OC(F)(F)F)c1)C1CCC(=O)N(Cc2cccc(F)c2)C1 (centres undefined)	none (no result: Mcl-1 Bim block, Mcl1 Bid PPI, Mcl1 Noxa PPI)
O=C(CN1CCN(C(=O)c2ccc(-c3nc4ccccc4s3)o2)CC1)Nc1ccc(F)cc1	none (no result: Mcl-1 Bim block, Mcl1 Bid PPI, Mcl1 Noxa PPI)
CCCc1nn2c(=O)cc(COc3ccc(NC(=O)c4ccco4)cc3)nc2s1	none (no result: Mcl-1 Bim block, Mcl1 Bid PPI, Mcl1 Noxa PPI)
CCOC(=O)C1=C(c2ccccc2)NC(=O)NC1c1ccc(OC)cc1 (centres undefined)	none
COc1ccccc1/C=C/C(=O)OCC(=O)NC(=O)NC1CCCC1	none (no result: Mcl-1 Bim block, Mcl1 Bid PPI, MCL1-BIM inh, Bcl-xL primary, Mcl1 Noxa PPI)
O=C(Nc1ccc(N2CCCC2)cc1)c1ccccc1F	Mcl1 Noxa PPI 82
CN1CCN(C(c2cccnc2)c2ccc3cccnc3c2O)CC1 (centres undefined)	Mcl1 Noxa PPI 52
Cc1cccc(NC(=O)C2CCCN(c3nc(C)cc(C)n3)C2)c1 (centres undefined)	none
c1ccc(-c2cc(-c3nnc4n3N=C(c3ccc5ccccc5c3)CS4)[nH]n2)cc1	Mcl1 Bid PPI 58
O=C1ON=C(c2ccccc2)/C1=C/c1ccc(O)cc1	none (no result: Mcl-1 Bim block, Mcl1 Bid PPI, Mcl1 Noxa PPI)
COc1ccccc1CNC(=O)[C@H](C)NC(=O)C1CCN(C(=O)[C@@H](N)CC(C)C)CC1	none (no result: Mcl-1 Bim block, Mcl1 Bid PPI, Mcl1 Noxa PPI)
Cc1cccc(C(=O)N[C@H](C(=O)OCc2cc(=O)n3c(n2)sc2ccccc23)C(C)C)c1	Mcl1 Noxa PPI 69
COc1cc([N+](=O)[O-])ccc1NC(=O)COC(=O)c1ccc(NC(N)=O)cc1	Mcl1 Bid PPI 61, Mcl1 Noxa PPI 72 (no result: Mcl-1 Bim block)
Cn1c(=O)c(C(=O)COC(=O)c2cc(-c3ccco3)nc3ccccc23)c(N)n(Cc2ccccc2)c1=O	Mcl1 Noxa PPI 96.2
CN1CCC(N(C)S(=O)(=O)c2ccc(C(C)(C)C)cc2)CC1	none (no result: Mcl-1 Bim block, Mcl1 Bid PPI, Mcl1 Noxa PPI)
CC(C)C(=O)Nc1ccc(N2CCOCC2)c(S(=O)(=O)Nc2ccccc2Cl)c1	none (no result: Mcl-1 Bim block, Mcl1 Bid PPI, MCL1-BIM inh, Bcl-xL primary, Mcl1 Noxa PPI)
COc1ccc(N2CCC(CNC(=S)Nc3cccc(C)c3)C2)cc1 (centres undefined)	Mcl1 Noxa PPI 73
CC(C)c1ccc(C(N)=S)cc1	Mcl1 Noxa PPI 67.6
N=c1c(C(=O)NCc2ccco2)cc2c(=O)n3ccccc3nc2n1Cc1ccccc1	MCL1-BIM inh 48, Bcl-xL primary 38
COc1cc(/C=N/NC(=O)c2ccc(CN3C(=O)c4cccc5cccc3c45)cc2)cc(OC)c1O	Mcl1 Noxa PPI 76 (no result: Mcl-1 Bim block)
COc1ccc(-n2c(O)c(/C=N/NS(=O)(=O)c3ccc(C)cc3)c3ccccc3c2=O)cc1OC	Bcl-xL primary 48.4
O=C(NCC(c1ccco1)N1CCCC1)c1cc(S(=O)(=O)N2CCOCC2)ccc1Cl (centres undefined)	none (no result: Mcl-1 Bim block, Mcl1 Bid PPI, Mcl1 Noxa PPI)
Cc1ccc2nc(/C(C#N)=C/c3ccc(-c4cccc([N+](=O)[O-])c4)o3)[nH]c2c1	Mcl1 Noxa PPI 79.9
CC(C)Cn1c(N)c(C(=O)COC(=O)c2ccc([N+](=O)[O-])o2)c(=O)n(C)c1=O	none
CC/C(=N/Nc1cccc(C)c1)c1cnnc(SC)n1	Bcl-xL primary 46.2
Cc1sc2ncnc(N3CCN(Cc4ccccc4)CC3)c2c1-c1ccc(F)cc1	none (no result: Mcl-1 Bim block, Mcl1 Bid PPI, Mcl1 Noxa PPI)
COc1ccc(CC(=O)Nc2cccnc2)cc1	none (no result: Mcl-1 Bim block, Mcl1 Bid PPI, Mcl1 Noxa PPI)
Cc1nc2c(-c3ccc(Cl)cc3)cnn2c2c1CCC2	Mcl1 Bid PPI 85.2

Screening data (PubChem BioAssay)
